Shown are actives, neighbours in structure and some others; about 4% of the full set was active somewhere.
NALP1 yeast inh: NALP1 inflammasome inhibitors in reconstituted yeast, colorimetric, S. cerevisiae, triplicate retest; S. cerevisiae NALP1/ASC/caspase-1 growth, X-gal OD620, 72 h; actives 0.61% (n = 280,000); inhibition, % at 10 µM; in the data active means inhibition mostly above about 24%, no sharp cut-off; inactive means mostly below about 32%
NLRP3 yeast inh: NALP3 inflammasome inhibitors in reconstituted yeast, primary screen, luminescence, uHTS | actives 0.39% (n = 330,000) | inhibition, % at 10 µM | Yeast reconstituted NLRP3/ASC/caspase-1, beta-gal luminescence, 24 h | AID 2825, 2010;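 active means inhibition of 50% or more; inactive means inhibition below 50%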;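 further: plate controls were induced DMSO wells for no effect and uninduced yeast grown without galactose for full effect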
TIM10 inh: growth inhibitors of isogenic TIM10 control yeast, primary screen, counter-screen for tim10-1 yeast inhibitor project, luminescence, uHTS. S. cerevisiae TIM10 strain growth, BacTiter-Glo luminescence, 24 h. inhibition, % at 10 µM. actives 1.4% (n = 330,000);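 active means inhibition of 40% or more at the single tested concentration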;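 further: wild-type TIM10 isogenic control strain grown at permissive 25 °C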
tim10-1 inh: growth inhibitors of tim10-1 mutant yeast, primary screen, luminescence, uHTS | S. cerevisiae tim10-1 ts strain growth, BacTiter-Glo, 24 h | inhibition, % at 20 µM | actives 2.2% (n = 330,000) | AID 463190, 2010;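 active means inhibition of at least 40%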;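 further: mutant grown at 25 °C; 0% = DMSO wells with yeast and 100% = wells holding no yeast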
tim23-1 inh: growth inhibitors of tim23-1 mutant yeast, primary screen, luminescence, uHTS | actives 1.3% (n = 330,000) | inhibition, % at 20 µM | S. cerevisiae tim23-1 growth, BacTiter-Glo luminescence, 24 h;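 active means growth inhibition of the mutant yeast at or above 50%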;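 further: temperature-sensitive mutant grown at 25 °C; plate controls were DMSO-treated mutant yeast for no effect and medium wells lacking yeast for full effect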
tim10-1 conf: growth inhibitors of tim10-1 mutant yeast, confirmation, single concentration, luminescence, S. cerevisiae. inhibition, % at 20 µM. shares compounds with tim10-1 inh. actives 56% (n = 7,400). S. cerevisiae tim10-1 ts strain growth, BacTiter-Glo, 24 h;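 active means inhibition of yeast growth at or above a set limit in either of two repeat tests at 20 µM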;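 further: tim10-1 mutant grown at permissive 25 °C to find synthetic lethal compounds; 0% = DMSO yeast wells and 100% = medium wells without yeast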
The depositor's hits bear a star; . = not tested or not shown.

SMILES	NALP1 yeast inh	NLRP3 yeast inh	TIM10 inh	tim10-1 inh	tim23-1 inh	tim10-1 conf
Cc1ccc(C2CC2C(=O)NNC(=S)Nc2ccc(Cl)cc2)cc1 (stereo not given)	10	8	7	46*	4	31
C/C(=N\NC(=O)Cn1cc([N+](=O)[O-])cn1)c1ccco1	.	-4	-7	-10	19	.
CCn1c2ccccc2c2c3ncc4cccn4c3ccc21	5	20	16	49*	37	30*
NC(=NC(=O)c1ccc(OCC(F)(F)F)nc1)c1ccccc1	.	11	15	15	34	.
CC1CCN(S(=O)(=O)c2ccc(NC(=O)Cc3cccs3)cc2)CC1	-28	1	36	54*	28	36*
COc1cc2c(cc1OC)C1=NC(=O)CN1C(SCc1ccccc1C)=N2	12	8	13	41*	24	24
S=C(Nc1ccc2nsnc2c1)N1CCCC1	11	8	26	41*	15	14
COc1ccc(NC(=O)c2sc3nc(N4CCOCC4)c4c(c3c2N)CC(C(C)C)OC4)c(OC)c1 (stereo not given)	5	15	-5	43*	1	4
Cc1cc(SCC(=O)NC(=O)NCc2ccco2)nc2ccccc12	4	11	32	43*	48	35*
CN(C)c1ccc(C(=S)N2CCN(S(=O)(=O)c3ccccc3)CC2)cc1	10	-4	19	40*	21	20
COC(=O)C1CCN(C(=O)COC(=O)/C=C/c2ccc(O)c(OC)c2)CC1	.	19	3	11	11	.
CCCCOc1cccc(C(=O)NC(=S)Nc2cccnc2)c1	17	18	16	43*	43	14
CN(C)S(=O)(=O)N1CCC(Oc2ccc(C(=O)NC3CCOC(C)(C)C3)cc2)CC1 (stereo not given)	-11	17	-6	-15	7	.
CC(C)CNC(=S)Nc1ccc(Oc2ccccc2)cc1	32	29	36	43*	45	24
O=c1c2ccccc2[nH]c(=S)n1CCCN1CCC(Cc2ccccc2)CC1	14	36	2	3	-4	.
CS(=O)(=O)c1cnc(-c2ccccc2)nc1Sc1ccc(F)cc1	20	6	-9	-43	-14	.
O=C(Nc1ccccc1N1CCN(C(=O)c2ccccc2)CC1)c1ccccc1Cl	.	-10	2	8	8	.
Cc1ccc(S(=O)(=O)c2c(O)c3ccc(C(=O)O)cc3[nH]c2=O)cc1	16	6	3	8	-8	.
Cc1oc2c(C)c3oc(=O)c4c(c3cc2c1C)CCCC4	-4	10	27	54*	36	55*
O=C(c1nc2ccc(Cl)cn2c1CNCCc1cnccn1)N1CCCCCCC1	11	6	6	9	-3	.
CCOC(=O)C1=C(C)OC(N)=C(C#N)C1c1c(C)nn(-c2ccccc2)c1Cl (stereo not given)	37	-2	24	53*	46	34*
COc1cc2cc(CCOC(=O)c3ccco3)oc(=O)c2cc1OC	.	17	-14	4	13	.
Cc1ccc(N=C2C(=O)Nc3ccc(C)c(Br)c32)cc1	29	5	16	41*	32	30*
O=C(Cc1cccc(C(F)(F)F)c1)NCc1ccc(Cl)cc1Cl	13	14	14	10	-3	.
Cc1ccnc(NC(=O)c2ccc(C(=O)c3ccccc3)cc2)c1	.	20	-4	9	27	.
SMILES	NALP1 yeast inh	NLRP3 yeast inh	TIM10 inh	tim10-1 inh	tim23-1 inh	tim10-1 conf
CN(C)c1ccc(/C=N/NC(=O)C(=O)/C=C2\NC3(CCCC3)Cc3ccccc32)cc1	32	14	28	42*	42	19
C[C@@H](NC(=O)[C@@H]1Cc2ccccc2CN1C(=O)OC(C)(C)C)C(=O)NC1CCCC1	20	9	14	3	-7	.
COc1ccc(-c2n[nH]c(=S)n2-c2ccc(C)cc2C)cc1	-3	22	31	39	43	.
CCC(=O)NN1CCN(c2ccncc2S(=O)(=O)N2CCCCC2)CC1	-8	14	2	-2	-5	.
Cc1nnnn1/C(=C\c1ccccc1)C(=O)OCC(=O)NC(C)(C)C	.	16	31	45*	45	34*
COC(=O)c1c(SCC(=O)Nc2ccc(C)c(C)c2)nc(=O)[nH]c1C	.	-8	-12	8	2	.
O=C(NCc1ccco1)C1CC(c2cc(C(F)(F)F)cc(C(F)(F)F)c2)=NO1 (stereo not given)	.	-17	7	10	16	.
CCN(CC)S(=O)(=O)c1ccc(NC(=O)Cc2cccs2)cc1	-10	15	4	45*	26	21
COc1cc(OC)c(C(=O)Nc2ccc(S(=O)(=O)N3CCCCC3)cc2)cc1OC	.	12	27	25	31	.
CC(C)CN(C(=O)c1cc(=O)[nH]c2ccccc12)c1c(N)n(Cc2ccccc2)c(=O)[nH]c1=O	.	4	7	8	8	.
Cc1cccc(C(=O)O/N=C2\CCCc3ccccc32)c1	-9	37	23	44*	18	36*
CCSc1c([N+](=O)[O-])c(=O)n(-c2ccccc2)c2ccccc12	.	30	40	47*	45	46*
CCOC(=O)c1sc2ncnc(NCc3ccco3)c2c1C	-4	17	26	47*	36	35*
Cc1cccc(NC(=O)CC2SC(=O)N(c3ccccc3)C2=O)c1 (stereo not given)	-1	27	35	43*	43	37*
Clc1ccc2c(c1)C(C1=NCCN1)c1ccccc1CS2 (stereo not given)	9	12	6	-15	2	.
C=CCNC(=O)/C(C#N)=C/c1ccccc1OCc1ccc(C(=O)OC)cc1	19	14	31	45*	45	27
O=P(OC1CCCCC1)(OC1CCCCC1)C(O)c1c(Cl)cccc1Cl (stereo not given)	2	-23	34	43*	43	23
CCC(C(=O)OCC(=O)Nc1cc(Cl)cc(Cl)c1)c1ccccc1 (stereo not given)	24	9	24	40*	29	26
O=C(COC(=O)c1ccc([N+](=O)[O-])s1)NNC(=O)c1ccccc1	.	17	16	7	27	.
O=c1c2c(nc3n1CCCCC3)sc1c(O)c(Br)ccc12	5	20	13	45*	45	28

Screens (PubChem BioAssay)
